This note sets out measurements from PubChem BioAssay AID1159524 (National Center for Advancing Translational Sciences (NCATS), 2015).

In all, about 410,000 compounds went through this assay and about 5,100 (1.2%) were called active. Not shown: some 8% with an inconclusive outcome. The call rests on the fitted dose curve; tested in HEK293T cells. Shown is part of a subset that was picked to be rich in actives. Entries that show only a call come without a potency.
Potency means the concentration at half of the fitted maximal effect.

This test is described as follows: High Throughput Screening for Foot and Mouth Disease Virus Antivirals. Further: read-out not given here; nearly all actives have a fitted effect of over 45% in size. Particulars: FMDV antiviral cell-based qHTS; series mostly up to 57.9 µM. In general terms: Quantitative high-throughput screening tests each substance at several concentrations.
On to `COc1cc(OC)cc(C(=O)Nc2ccc3nc(Nc4cccc(C(F)(F)F)c4)cc(C)c3c2)c1`, for which the Potency entry is “inactive”.
`Cc1cc(C)nc(S/C=C/C(=O)c2ccccc2)n1`: the Potency was 12.6 µM (active).
Take `COc1ccccc1-c1cc(C(F)(F)F)nc(S(=O)(=O)CCCC(=O)Nc2cc(C)ccc2O)n1`: the Potency result is “inactive”.
Turning to `CCCSc1ncc(Cl)c(C(=O)Nc2c(C(=O)Nc3ccccc3)oc3ccccc23)n1`, the Potency result is “inactive”.
Take `Cc1ccc2nc(NC(=O)c3nc(SCc4ccccc4F)ncc3Cl)sc2c1`: the Potency result is “inactive”.
Then `COc1ccccc1N1CCN(C(=O)c2ccc(Cl)c(S(=O)(=O)N3CCCC3)c2)CC1`, with 20 µM (active); and `CCOC(=O)c1c(C)[nH]c(C)c1S(=O)(=O)N(C)CC(=O)N1CCN(c2ccccc2)CC1`, with “inactive”.
Consider `CC(=O)c1c(C)[nH]c(C(=O)COC(=O)c2cccc(S(=O)(=O)N(C)c3ccccc3)c2)c1C`, for which the Potency was 11.2 µM (active).
Turning to `Cc1cccn2c(=O)c(C(=O)NC(C)c3ccccc3)cnc12` (stereo not given), the Potency result is “inactive”.
`CC(C)c1ccc(NC(=O)c2cc(S(=O)(=O)N3CCc4ccccc4C3)ccc2F)cc1`: the Potency result is “inactive”.
The result for `Cc1ccc(CS(=O)(=O)CCC(=O)NC2CC2)cc1` reads “inactive”; that for `O=C(/C=C/c1cnc2ccccc2n1)NC1CCCCCC1`, “inactive”.
Regarding `COc1ccc(-c2nc3sc(CCNC(=O)C(C)(C)C)c(C)n3n2)cc1`, the Potency result was “inactive”.
Take `CC(C)c1csc(CN2CCC(CO)(Cc3ccccc3)CC2)n1`: the Potency result was “inactive”.
Turning to `COc1cccc(-c2nc(Nc3ccncc3)c3ccccc3n2)c1`, the Potency result was “inactive”.
For the compound `Cc1cccc(N2CCN(C(=O)c3oc(=O)c4ccccc4c3-c3ccccc3)CC2)c1C`, the Potency entry is “inactive”.
Consider `CCc1nccn1S(=O)(=O)c1cc(Br)ccc1Br`, for which the Potency result was “inactive”.
Then `CCc1nc(-c2cc(S(=O)(=O)N3CCN(c4ccc(OC)cc4)CC3)ccc2OC)no1`, with “inactive”.
Take `N#Cc1cccc(-c2nc3cnc(N4CCNCC4)nc3n(C3CC3)c2=O)c1`: the Potency result is “inactive”.
The result for `Cc1ccc2oc(C(=O)Nc3ccc(S(=O)(=O)N4CCCCCC4)cc3)cc(=O)c2c1` reads “inactive”; that for `c1ccc(CCCCN2CCC(c3ccccc3)CC2)cc1`, “inactive”.
In the case of `CC1CC[C@@]23CCC4(C)[C@@]5(C)CCC6C(C)(C)C(O)CC[C@@]6(C)C5C=C[C@@]4(OC2=O)C3C1C` (stereo not given in full), the Potency entry was “inactive”.
Consider `Cc1cccc(Nc2cc(C)nc(-n3nc(C)cc3C)n2)c1`, for which the Potency entry is “inactive”.
Regarding `O=C(OCc1ccccc1F)c1ccc2c(c1)OCCO2`, the Potency entry is “inactive”.
Consider `CCC(=O)Nc1ccc2nc(SCC(=O)N3CCc4ccccc43)sc2c1`, for which the Potency result was “inactive”.
Then `Cc1cc(C(=O)COc2ccccc2[N+](=O)[O-])c(C)n1-c1cccc(S(=O)(=O)N2CCOCC2)c1`, with 12.6 µM (active); and `COc1ccc(-n2c(=O)c(C)nc3cnc(N4CCOCC4)nc32)cc1`, with “inactive”.
Take `CCCc1nc2c([nH]1)C(c1cccnc1)C(C#N)=C(N)O2` (stereo not given): the Potency entry is “inactive”.
Regarding `C=CCN1CCC2(C)c3cc(O)ccc3CC1[C@@H]2C` (stereo not given in full), the Potency entry was “inactive”.
Take `COc1ccc(CCNC(=O)c2nnc(CS(=O)(=O)c3ccccc3)o2)cc1OC`: the Potency entry is “inactive”.
With `COc1ccc(-c2noc(-c3ccc(N4CCN(c5ccccc5)CC4)c([N+](=O)[O-])c3)n2)cc1OC`, the Potency entry was “inactive”.
For the compound `COC(=O)c1c(OCc2ccc(F)cc2)cc(=O)n2c1CCN(Cc1ccc3cccnc3c1)CC2`, the Potency result is “inactive”.
`CCCOc1ccc(C(=O)C(CCC(CNCC)C(=O)c2ccc(OCCC)cc2)CNCC)cc1` (stereo not given): the Potency is 28.2 µM (active).
Turning to `COC(=O)[C@@H]1C[C@H](NC(=O)c2ccccc2C(F)(F)F)CN1Cc1cccc(O)c1`, the Potency result is “inactive”.
In the case of `CS(=O)(=O)Nc1cccc(-c2cncnc2Nc2ccccc2)c1`, the Potency result was “inactive”.
As to `Cn1c(-c2sccc2OCc2cccc(C(F)(F)F)c2)n[nH]c1=S`, the Potency result is “inactive”.
For the compound `Cc1cccc(CC(=O)Nc2cccc(-c3cn4cccnc4n3)c2)c1`, the Potency result was “inactive”.
As for `CCOC(=O)[C@]12Cc3ccccc3[C@H]1N(C1CCCCC1)C(=O)c1cc(OC)ccc12`, the Potency is 10 µM (active).
`CN(Cc1ccco1)c1ncncc1-c1ccoc1`: the Potency entry is “inactive”.
Then `Cc1ccc(NC(=O)CN2c3ccccc3S(=O)(=O)c3ccccc32)cc1F`, with “inactive”; and `Cn1cccc1C(=O)N1CCC[C@@]2(CCN(Cc3nccs3)C2)C1`, with “inactive”; and `CCOC(=O)N1CCN(C(=O)C2CCN(c3ncnc4c3sc3cccc(F)c34)CC2)CC1`, with 14.1 µM (active).
For the compound `Cc1ccc(-c2cn3cc(C)ccc3n2)cc1`, the Potency is 8.91 µM (active).
Take `CC(=O)Nc1cc(C(=O)NCc2ccc(F)cc2)ccc1Sc1ccc(F)cc1`: the Potency result was “inactive”.
As for `CCc1ccccc1N1C(=O)CN(S(=O)(=O)CC)CC1(C)C(=O)NC1CCCCC1` (stereo not given), the Potency result was “inactive”.
On to `CCCn1c(C)cc(C(=O)COC(=O)c2c(C)nn(-c3ccccc3)c2C)c1C`, for which the Potency is 35.5 µM (active).
As for `O=C(OCC(=O)N1CCN(C(=O)c2ccco2)CC1)c1ccc(Cl)c(Cl)c1`, the Potency result was “inactive”.
Consider `CC1(C)C=CC(=O)[C@]2(C)C1CC(=O)[C@]1(C)C2CC[C@@]2(C)C(c3ccoc3)OC(=O)C3OC321` (stereo not given in full), for which the Potency result was “inactive”.
Then `CC(=O)NC(c1ccccc1)c1nc(-c2ccccc2C)cs1` (stereo not given), with “inactive”; and `Cc1ccc(CNC(=O)COC(=O)C2CCC2)cc1`, with 31.6 µM (active); and `CCCCc1c(-c2ccc(Br)cc2)ncn1CCc1ccccc1OC`, with 35.5 µM (active).
The result for `CC1=Nc2cc(C(=O)N3CCC(C)CC3)ccc2Sc2ccc(Cl)cc21` reads “inactive”; that for `COc1ccccc1C1CN(Cc2ccccc2O)Cc2ccccc2O1` (stereo not given), “inactive”.
For the compound `CCOc1ccc(-c2ccc(SCC(=O)N3CCOCC3)nn2)cc1`, the Potency entry was “inactive”.
As to `CC(N)(C(=O)O)c1ccc(-c2nn[nH]n2)cc1` (stereo not given), the Potency entry was “inactive”.
On to `O=C(Nc1nc2ccc(F)cc2s1)c1nc(SCc2ccccc2F)ncc1Cl`, for which the Potency result was “inactive”.
For `CCC1(C2CCN(C(=O)c3cccc(F)c3F)CC2)NC(=O)N(CCc2scnc2C)C1=O` (stereo not given), the Potency result was “inactive”.
The result for `COC(=O)C1CCCCN1Cc1ccc2c(c1)CN(Cc1cc(OC)c3c(c1)OCO3)CCO2` (stereo not given) reads “inactive”.
With `Cc1ccccc1NC(=O)Cn1c(=O)n(CCCCC(=O)NCc2ccccc2Cl)c(=O)c2ccccc21`, the Potency entry was “inactive”.
Turning to `CC1=C(C(=O)OCc2ccccc2)C(c2ccco2)n2ncnc2N1` (stereo not given), the Potency is 28.2 µM (active).
As to `COc1ccc(S(=O)(=O)NCc2cccn2Cc2cccc(C)c2)cc1`, the Potency result was “inactive”.
`C=CC(C1=CC(=O)C=CC1=O)c1ccc(O)cc1` (stereo not given): the Potency result is “inactive”.
`COCCn1c(=O)c(-c2cc(F)cc(F)c2)nc2cnc(N3CCNCC3)nc21`: the Potency result is “inactive”.
The result for `CCc1cc2c(NC3CCCC3)ncnc2s1` reads 25.1 µM (active).
For `COc1ccc(NC(=O)CN(C)C(=O)c2ccc(NC3CC3)c([N+](=O)[O-])c2)cc1`, the Potency result is “inactive”.
For the compound `Cc1cc(C(=O)CCl)c(C)n1CC1COc2ccccc2O1` (stereo not given), the Potency is 12.6 µM (active).
The result for `c1cncc(-c2nc(N3CCNCC3)c3ccccc3n2)c1` reads “inactive”; that for `CN[C@@H]1[C@H](O[C@H]2[C@H](O[C@H]3[C@H](O)[C@@H](O)[C@H](N=C(N)N)[C@@H](O)[C@@H]3N=C(N)N)O[C@@H](C)[C@]2(O)CO)O[C@@H](CO)[C@H](O)[C@H]1O`, “inactive”; that for `O=C(CSc1nccn1Cc1ccc(F)cc1)NCc1ccccc1`, “inactive”.
Then `Cc1ccc2nc(-c3ccc(C)c(NC(=O)Cc4ccccc4)c3)oc2c1`, with “inactive”; and `COc1ccccc1-c1nc(NCc2cccs2)c2ccccc2n1`, with “inactive”.
The result for `COc1ccccc1C1CN(CCNC(=O)C2=CCCC2)Cc2ccccc2O1` (stereo not given) reads “inactive”.
As for `CCOC(=O)c1cc2c(=O)n3ccccc3nc2n(Cc2ccco2)c1=NC(=O)c1ccc(F)cc1`, the Potency entry was “inactive”.
Take `CC(c1cccnc1)N(CCN(C)C)C(=O)Nc1ccc(Cl)c(Cl)c1` (stereo not given): the Potency entry is “inactive”.
`O=S(=O)(NCC(c1ccccc1)N1CCc2ccccc21)c1ccccc1` (stereo not given): the Potency result is “inactive”.
